The subject of test [1] is PRMT1 (protein arginine N-methyltransferase 1). In words: small molecules binding arginine methyltransferase PRMT1 – biochemical, small-molecule microarray, 635 nm fluorescence, primary screen (AID 1088).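 Also: binding of Prmt1 protein to compounds spotted on small-molecule microarray slides.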 Particulars: higher = more signal.
Test [2] can be described thus: growth effects on S. cerevisiae YJM789 – YJM789 clinical isolate, OD600, 24 h, basal, primary screen (AID 1089).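 Also: growth of clinical yeast isolate S. cerevisiae YJM 789 seeded 1000 cells per well; test concentration not given here.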 Particulars: higher = more signal, called active from +8 up or from −8 down.
A short description of test [3]: S. pombe growth modifiers, basal conditions – strain 972, OD600, 24 h, no modulator, primary screen (AID 1090).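 Also: basal condition with compound alone and no growth modifier present; test concentration not given here.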 The following applies: S. pombe 972 growth, higher = more signal, called active from +8 up or from −8 down.
The nature of test [4]: budding yeast growth modifiers under rapamycin – strain BY4716, OD600, 96 h, primary screen (AID 1091). Also: test concentration not given here. Particulars: S. cerevisiae BY4716 + rapamycin, higher = more signal, called active from +8 up or from −8 down.
Test [5] has as its target Torsin-1A-interacting protein 2 (Homo sapiens) (UniProt Q8NFQ8). The test can be described thus: small molecules binding lysate-expressed LULL1 – cell lysate, human LULL1 lysate, 635/667 nm fluorescence, primary screen (AID 1092).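 Also: probe is lysate of COS7 cells overexpressing human LULL1; score merges per-feature 667 nm fluorescence with signal-to-noise.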 The following applies: small-molecule microarray, hLULL1 lysate binding, 635 nm fluorescence; higher = more signal.
Test [6] in a line: optical density change of DRC41 E. coli – strain DRC41, OD650, 24 h, E. coli filamentation project, primary screen (AID 1093).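 Also: MC1000 strain lacking acrAB efflux and sulA so SOS filamentation is blocked; test concentration not given here.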 The following applies: E. coli DRC41 growth, higher = more signal, called active from +8 up or from −8 down.
A short description of test [7]: probe aLefty2 binding to arrayed compounds – biochemical, biotinylated probe, 635/667 nm fluorescence, primary screen (AID 1094).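 Also: score merges spot fluorescence near 667 nm with spot signal-to-noise ratio.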 The following applies: small-molecule microarray, higher = more signal.
The subject of test [8] is Noggin (protein binding on small-molecule microarray). The test can be described thus: small molecules binding Noggin protein – biochemical, 635/667 nm fluorescence, primary screen (AID 1095).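 Also: score merges 667 nm feature fluorescence with signal to noise over triplicate slides.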 Particulars: 635 nm fluorescence, higher = more signal.
Test [9] addresses Neurogenic locus notch homolog protein 3 (Homo sapiens) (UniProt Q9UM47). The test can be described thus: small molecules binding NOTCH3 protein – biochemical, 635/667 nm fluorescence, primary screen (AID 1096). The following applies: small-molecule microarray, 635 nm fluorescence, higher = more signal.
Test [10] can be described thus: probe aEGFR binding to arrayed compounds – biochemical, biotinylated probe, 635/667 nm fluorescence, primary screen (AID 1097).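 Also: probe is a biotinylated anti-EGFR antibody binding compounds printed on slides; score combines fluorescence near 667 nm and signal to noise of each spot.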 Particulars: small-molecule microarray, higher = more signal.
Test [11] deals with Plasmodium falciparum Sir2 (PF13_0152, Sir2A). The test can be described thus: Plasmodium falciparum Sir2A binding compounds – biochemical, small-molecule microarray, 635 nm fluorescence, primary screen (AID 1098).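 Also: score merges spot fluorescence intensity with its signal-to-noise ratio.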 Particulars: fluorescence 635 nm, higher = more signal.
Test [12] in a line: probe aDKK1 binding to arrayed compounds – biochemical, biotinylated probe, 635/667 nm fluorescence, primary screen (AID 1099).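 Also: score merges 667nm spot fluorescence with signal to noise across triplicate slides; reference of the scale not given here.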 Particulars: small-molecule microarray, higher = more signal.
The nature of test [13]: probe aCHRDL2 binding to arrayed compounds – biochemical, biotinylated probe, 635/667 nm fluorescence, primary screen (AID 1100). Particulars: small-molecule microarray, higher = more signal.
A short description of test [14]: change in splice reporter luminescence, either direction, cell-based, HEK293, spliceosome inhibition project, primary screen (AID 1101).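 Also: HEK293 cells carrying a splicing-competent luciferase reporter gene; test concentration not given here.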 The following applies: HEK293 splicing luciferase reporter, 24 h, higher = more signal, called active from +8 up or from −8 down. (A reporter such as luciferase makes a cellular process visible.)
In test [15] the target is Fibroblast growth factor 10 (Homo sapiens) (UniProt O15520). In words: compounds binding fibroblast growth factor 10 – biochemical, small-molecule microarray, 635 nm fluorescence, primary screen (AID 1102). The following applies: FGF10 binding, fluorescence 635 nm, higher = more signal.
Test [16] relates to glycogen synthase kinase-3 (GSK3A per assay name; protocol says GSK3B). In words: compounds binding glycogen synthase kinase-3 – biochemical, small-molecule microarray, 635 nm fluorescence, GSK3A, primary screen (AID 1103). Also: the record names both GSK3A and GSK3B. Particulars: fluorescence 635 nm, higher = more signal.
The target in test [17] is Epidermal growth factor receptor (Homo sapiens) (UniProt P00533). In words: compounds binding epidermal growth factor receptor – biochemical, small-molecule microarray, 635 nm fluorescence, primary screen (AID 1104).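 Also: score merges 667 nm emission intensity with spot signal to noise over triplicate slides.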 The following applies: EGFR binding, higher = more signal.
Test [18] concerns the target Follistatin-related protein 3 (Homo sapiens) (UniProt O95633). The test can be described thus: compounds binding follistatin-related protein 3 – biochemical, small-molecule microarray, 635 nm fluorescence, primary screen (AID 1105).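 Also: score merges emission near 667 nm and signal to noise per printed spot across three slides.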 Particulars: FSTL3 binding, higher = more signal.
Test [19] concerns the target Dickkopf-related protein 1 (Homo sapiens) (UniProt O94907). The test can be described thus: small molecules binding DKK1 protein – biochemical, small-molecule microarray, 635 nm fluorescence scan, primary screen (AID 1106).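 Also: score merges emission near 667 nm with signal to noise over three replicate slides.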 Particulars: higher = more signal.
For test [20], the system named is Inhibin beta A chain (activin A). The test can be described thus: small molecules binding activin A – biochemical, small-molecule microarray, 635 nm fluorescence scan, primary screen (AID 1107).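 Also: mouse activin A protein probed at 4.33 µg/mL on printed slides; score merges bound-protein fluorescence near 667 nm with spot signal-to-noise.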 The following applies: INHBA, higher = more signal.

Calls of active or inactive are those of the source.

Fibroblast growth factor 10 (Homo sapiens), sequence (O15520 whole entry, looked up): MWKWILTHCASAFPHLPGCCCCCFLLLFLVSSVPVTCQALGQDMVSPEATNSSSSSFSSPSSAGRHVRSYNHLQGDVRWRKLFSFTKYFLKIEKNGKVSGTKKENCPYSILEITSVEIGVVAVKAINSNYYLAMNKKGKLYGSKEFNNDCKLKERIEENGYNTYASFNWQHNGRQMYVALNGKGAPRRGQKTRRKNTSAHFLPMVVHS
Epidermal growth factor receptor (Homo sapiens), sequence (P00533 whole entry, looked up): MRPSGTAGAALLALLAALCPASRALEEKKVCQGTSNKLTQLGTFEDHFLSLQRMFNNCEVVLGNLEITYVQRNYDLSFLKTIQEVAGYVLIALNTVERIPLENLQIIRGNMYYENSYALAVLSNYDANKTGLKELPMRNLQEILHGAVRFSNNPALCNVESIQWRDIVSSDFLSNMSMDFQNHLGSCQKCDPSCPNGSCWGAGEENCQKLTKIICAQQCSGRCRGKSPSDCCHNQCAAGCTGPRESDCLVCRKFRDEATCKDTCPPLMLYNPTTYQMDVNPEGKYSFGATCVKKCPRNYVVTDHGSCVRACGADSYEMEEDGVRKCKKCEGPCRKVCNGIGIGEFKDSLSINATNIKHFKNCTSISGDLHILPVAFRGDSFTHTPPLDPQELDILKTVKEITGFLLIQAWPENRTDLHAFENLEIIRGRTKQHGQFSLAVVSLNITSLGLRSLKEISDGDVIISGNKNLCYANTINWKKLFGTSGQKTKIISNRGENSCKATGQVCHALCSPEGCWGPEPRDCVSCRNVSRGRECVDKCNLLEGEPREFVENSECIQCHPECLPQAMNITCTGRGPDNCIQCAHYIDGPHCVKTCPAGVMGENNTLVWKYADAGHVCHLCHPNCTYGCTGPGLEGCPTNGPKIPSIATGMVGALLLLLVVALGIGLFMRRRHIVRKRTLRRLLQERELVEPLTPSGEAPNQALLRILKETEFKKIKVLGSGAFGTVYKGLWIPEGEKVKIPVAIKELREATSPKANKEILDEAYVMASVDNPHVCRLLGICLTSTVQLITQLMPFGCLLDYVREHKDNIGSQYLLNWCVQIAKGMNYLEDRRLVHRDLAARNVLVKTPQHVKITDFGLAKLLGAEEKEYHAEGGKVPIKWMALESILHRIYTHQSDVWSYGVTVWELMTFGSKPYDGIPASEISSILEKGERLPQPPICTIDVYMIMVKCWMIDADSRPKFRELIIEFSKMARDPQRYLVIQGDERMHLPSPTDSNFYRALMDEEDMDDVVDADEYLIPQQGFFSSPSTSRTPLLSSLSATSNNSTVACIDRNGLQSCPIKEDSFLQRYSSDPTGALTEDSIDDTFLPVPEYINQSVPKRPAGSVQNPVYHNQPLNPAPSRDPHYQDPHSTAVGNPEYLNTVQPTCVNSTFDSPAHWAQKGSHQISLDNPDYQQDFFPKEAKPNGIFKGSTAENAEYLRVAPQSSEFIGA
Follistatin-related protein 3 (Homo sapiens), sequence (O95633 whole entry, looked up): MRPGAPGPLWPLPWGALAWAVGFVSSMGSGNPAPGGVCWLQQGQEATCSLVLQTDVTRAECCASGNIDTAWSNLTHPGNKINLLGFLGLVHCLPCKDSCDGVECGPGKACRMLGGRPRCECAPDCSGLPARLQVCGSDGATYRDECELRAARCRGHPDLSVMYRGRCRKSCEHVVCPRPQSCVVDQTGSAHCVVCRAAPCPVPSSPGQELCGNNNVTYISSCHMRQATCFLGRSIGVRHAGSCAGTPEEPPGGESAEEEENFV
Neurogenic locus notch homolog protein 3 (Homo sapiens), sequence (Q9UM47 whole entry, looked up): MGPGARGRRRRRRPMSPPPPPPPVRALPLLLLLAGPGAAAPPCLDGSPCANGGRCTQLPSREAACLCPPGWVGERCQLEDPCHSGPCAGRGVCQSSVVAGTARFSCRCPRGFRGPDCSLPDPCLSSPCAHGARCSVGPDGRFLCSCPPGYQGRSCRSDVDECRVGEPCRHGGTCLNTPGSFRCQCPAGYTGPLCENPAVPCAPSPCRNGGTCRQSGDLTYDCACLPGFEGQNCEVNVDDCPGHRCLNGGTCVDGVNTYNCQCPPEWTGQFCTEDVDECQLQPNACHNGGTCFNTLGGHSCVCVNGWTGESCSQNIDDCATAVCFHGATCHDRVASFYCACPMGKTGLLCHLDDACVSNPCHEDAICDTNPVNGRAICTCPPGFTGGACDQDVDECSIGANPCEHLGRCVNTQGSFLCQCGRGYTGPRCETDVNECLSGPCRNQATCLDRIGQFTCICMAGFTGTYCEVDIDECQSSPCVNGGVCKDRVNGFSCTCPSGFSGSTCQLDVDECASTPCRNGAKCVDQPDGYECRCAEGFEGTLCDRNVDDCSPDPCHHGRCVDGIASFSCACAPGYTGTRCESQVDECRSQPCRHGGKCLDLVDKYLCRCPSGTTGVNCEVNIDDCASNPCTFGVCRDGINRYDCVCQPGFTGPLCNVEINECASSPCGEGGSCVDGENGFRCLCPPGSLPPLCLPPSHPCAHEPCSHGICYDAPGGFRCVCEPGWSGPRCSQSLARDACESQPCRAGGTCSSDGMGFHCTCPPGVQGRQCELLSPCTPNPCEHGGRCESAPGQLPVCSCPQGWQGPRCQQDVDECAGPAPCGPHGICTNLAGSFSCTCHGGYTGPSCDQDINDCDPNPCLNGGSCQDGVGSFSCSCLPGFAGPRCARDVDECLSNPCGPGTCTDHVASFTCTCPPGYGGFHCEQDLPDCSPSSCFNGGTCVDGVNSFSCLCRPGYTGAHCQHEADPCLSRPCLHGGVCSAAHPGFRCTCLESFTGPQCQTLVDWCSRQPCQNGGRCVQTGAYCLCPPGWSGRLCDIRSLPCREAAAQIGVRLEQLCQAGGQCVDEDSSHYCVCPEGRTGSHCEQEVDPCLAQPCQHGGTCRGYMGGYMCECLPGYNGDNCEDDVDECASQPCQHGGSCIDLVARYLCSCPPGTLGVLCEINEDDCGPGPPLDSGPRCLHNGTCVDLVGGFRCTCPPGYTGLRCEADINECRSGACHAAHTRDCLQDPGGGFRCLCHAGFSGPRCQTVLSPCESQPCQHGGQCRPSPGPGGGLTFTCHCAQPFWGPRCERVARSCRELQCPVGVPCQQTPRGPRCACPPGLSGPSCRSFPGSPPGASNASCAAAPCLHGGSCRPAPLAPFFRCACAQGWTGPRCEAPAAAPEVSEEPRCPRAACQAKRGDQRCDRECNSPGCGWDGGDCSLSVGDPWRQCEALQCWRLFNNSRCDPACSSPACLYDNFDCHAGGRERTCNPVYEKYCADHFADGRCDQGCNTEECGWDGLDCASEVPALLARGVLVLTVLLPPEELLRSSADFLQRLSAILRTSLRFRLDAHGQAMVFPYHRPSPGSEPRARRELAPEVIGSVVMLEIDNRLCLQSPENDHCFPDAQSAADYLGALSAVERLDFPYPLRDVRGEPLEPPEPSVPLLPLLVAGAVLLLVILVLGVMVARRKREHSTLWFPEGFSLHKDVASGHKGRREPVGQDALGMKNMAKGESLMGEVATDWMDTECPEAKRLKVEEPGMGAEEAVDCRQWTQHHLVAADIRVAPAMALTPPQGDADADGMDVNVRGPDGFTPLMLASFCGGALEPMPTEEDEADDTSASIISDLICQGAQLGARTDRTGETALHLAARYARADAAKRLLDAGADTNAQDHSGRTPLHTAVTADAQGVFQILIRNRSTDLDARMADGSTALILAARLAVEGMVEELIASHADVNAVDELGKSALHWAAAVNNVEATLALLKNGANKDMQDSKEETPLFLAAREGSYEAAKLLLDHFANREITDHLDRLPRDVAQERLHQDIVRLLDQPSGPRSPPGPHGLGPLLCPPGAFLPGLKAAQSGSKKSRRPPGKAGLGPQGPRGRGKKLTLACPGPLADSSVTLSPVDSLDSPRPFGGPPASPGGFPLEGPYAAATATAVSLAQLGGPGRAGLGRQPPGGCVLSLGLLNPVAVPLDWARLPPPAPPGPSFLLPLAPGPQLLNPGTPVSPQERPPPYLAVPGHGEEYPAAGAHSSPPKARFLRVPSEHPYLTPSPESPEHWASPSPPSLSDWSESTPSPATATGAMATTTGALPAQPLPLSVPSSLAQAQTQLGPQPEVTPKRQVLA
Torsin-1A-interacting protein 2 (Homo sapiens), sequence (Q8NFQ8 whole entry, looked up): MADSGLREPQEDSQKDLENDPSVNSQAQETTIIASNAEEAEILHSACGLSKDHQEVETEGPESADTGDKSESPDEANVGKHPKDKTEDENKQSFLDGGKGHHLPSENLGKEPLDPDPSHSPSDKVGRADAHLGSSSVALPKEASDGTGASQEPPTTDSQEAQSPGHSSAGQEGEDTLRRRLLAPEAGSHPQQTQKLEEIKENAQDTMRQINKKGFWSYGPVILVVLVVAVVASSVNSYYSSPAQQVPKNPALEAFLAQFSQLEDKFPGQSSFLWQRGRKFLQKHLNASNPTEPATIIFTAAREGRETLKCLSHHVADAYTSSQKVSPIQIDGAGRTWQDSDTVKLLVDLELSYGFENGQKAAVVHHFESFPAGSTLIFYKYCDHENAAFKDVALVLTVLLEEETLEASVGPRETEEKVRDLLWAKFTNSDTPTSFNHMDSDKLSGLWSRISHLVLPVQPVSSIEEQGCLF
Dickkopf-related protein 1 (Homo sapiens), sequence (O94907 whole entry, looked up): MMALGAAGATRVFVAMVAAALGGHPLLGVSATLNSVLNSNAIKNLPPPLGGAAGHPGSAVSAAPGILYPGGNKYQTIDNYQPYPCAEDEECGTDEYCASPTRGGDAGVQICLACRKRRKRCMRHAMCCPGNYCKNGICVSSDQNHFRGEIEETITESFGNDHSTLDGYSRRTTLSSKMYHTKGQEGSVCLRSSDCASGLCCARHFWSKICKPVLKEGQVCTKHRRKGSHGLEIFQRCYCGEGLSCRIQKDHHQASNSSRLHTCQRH

In the case of `COCCOC(=O)N1C(=O)[C@@]2(c3cc(C#CC4=CCCCC4)ccc31)[C@H](c1ccc(O)cc1)N1[C@H](c3ccccc3)[C@H](c3ccccc3)OC(=O)[C@H]1[C@@H]2C(=O)N1CCCCCCC1`, the composite z-score in test [1] came out at 1.57; in test [5], 2.11; in test [7], 0.367; in test [8], 1.42; in test [9] it was 1.13; in test [10] it was 0.0143. Besides, the composite z-score in test [11] was determined as 0.84; in test [12], 0.854; in test [13], 0.842; in test [15] it was 0.603; in test [16] it was 1.3; in test [17], 0.405. Also, the results for the composite z-score in test [18], in test [19] and in test [20] were 1.24, 0.948 and 1.6, respectively. Further, the z-score was 0.2 (inactive) in test [2]; -1.06 (inactive) in test [3]; 0.776 (inactive) in test [4]; 2.01 (inactive) in [6]; -0.476 (inactive) in test [14].
Take `O=C(NCC(F)(F)F)[C@@H]1c2ccccc2C(=O)N(Cc2ccccc2Cl)[C@H]1c1ccc(CO)cc1`: the composite z-score in test [1] was -0.809; in [5], 1.18; in test [7], -0.605; in test [8], -1.5; in test [9], -1.14; in test [10], -0.0721. In addition, the composite z-score in [11] was 1.68; in test [12], 0.624; in test [13], -0.363; in test [15] it was -0.85; in test [16], -1.1; in test [17] it was -0.728. The composite z-score in [18] is -0.643; in [19], -0.941; in [20], -0.0121. Further, the z-score in test [2] is -0.896 (inactive); in [3] it was -0.243 (inactive); in test [4], 0.0061 (inactive); in test [6], 0.939 (inactive); in test [14] it was 0.632 (inactive).
Consider `Cc1ccc(S[C@]2(C(=O)O)CC(=O)N(Cc3ccccc3)[C@@H]2c2ccc(CO)cc2)cc1`, for which the composite z-score in [1] is 0.191; in [5] it was 1.88; in test [7], -0.0953; in test [8], -0.674; in [9], -0.0738; in [10] it was -0.136. Further, the composite z-score was -0.844 in test [11]; 0.638 in test [12]; 0.899 in test [13]; -0.0355 in test [15]; 0.132 in [16]; -0.289 in test [17]. Further, the composite z-score in test [18] was -0.0951; in test [19], -0.304; in test [20] it was 1.04. In addition, the z-score is -0.179 (inactive) in test [2]; -2.58 (inactive) in [3]; 0.215 (inactive) in test [4]; 2.49 (inactive) in [6]; -0.718 (inactive) in test [14].
Take `Cc1ccc(S[C@]2(C(=O)NC(C)C)CC(=O)N(C3Cc4ccccc4C3)[C@@H]2c2ccc(CO)cc2)cc1`: the composite z-score was 1.53 in test [1]; 2.95 in test [5]; -0.222 in test [7]; -0.0057 in test [8]; 0.506 in test [9]; -0.308 in [10]. Besides, the composite z-score in test [11] was 1.24; in test [12] it was -0.786; in [13], 0.556; in [15], -0.258; in test [16] it was -0.106; in [17] it was -0.544. Besides, the composite z-score in test [18] was -0.0429; in test [19], -1.2; in [20], -0.215. Besides, the z-score was 0.106 (inactive) in test [2]; -1.65 (inactive) in test [3]; -0.517 (inactive) in [4]; -2.16 (inactive) in test [6]; -1.15 (inactive) in [14].
As for `CCCC=C(CCC)[C@@H](NS(=O)(=O)c1ccc(-c2ccccc2)cc1)c1ccc(C(=O)OC)cc1`, the composite z-score in test [1] is 0.266; in [5], 1.76; in [7], -0.119; in [8], -0.666; in test [9], -0.616; in test [10], -0.059. Besides, the composite z-score is -0.127 in test [11]; 0.224 in [12]; 0.516 in test [13]; -0.632 in [15]; -0.84 in test [16]; -0.243 in [17]. In addition, the composite z-score in test [18] is -0.875; in test [19], -0.422; in test [20], 0.573. For the same molecule, the z-score in [2] was 0.282 (inactive); in test [3], -1.51 (inactive); in [4], 0.284 (inactive); in test [6] it was -1.9 (inactive); in [14], -2.72 (inactive).
As for `Cc1ccc(S(=O)(=O)N[C@H]2COC(=O)CC=C[C@H](C)COC(=O)N[C@@H](C)C(=O)CC=C[C@@H]2C)cc1`, the composite z-score is 0.67 in [1]; -0.866 in test [5]; -0.215 in test [7]; 1.18 in test [8]; 0.354 in test [9]; 0.0486 in test [10]. Besides, the composite z-score was 0.38 in test [11]; -0.589 in test [12]; -1.38 in test [13]; 0.588 in test [15]; 0.604 in test [16]; 0.831 in test [17]. The composite z-score was 1.4 in test [18], 2.08 in [19] and 0.283 in test [20]. For the same molecule, the z-score in [2] is -0.11 (inactive); in test [3] it was -0.784 (inactive); in test [4], 0.978 (inactive); in test [6] it was 0.12 (inactive); in test [14], -0.381 (inactive).
Take `COc1ccc([C@H]2C[C@H]3C(Br)=C[C@]2(OC)C(=O)[C@]32CO2)cc1`: the composite z-score in [1] is -0.378; in test [5], -0.288; in [7] it was -0.159; in test [8], 0.145; in test [9], 0.372; in test [10], -0.151. Moreover, the composite z-score in test [11] is 0.488; in test [12] it was -0.0499; in test [13], 0.348; in test [15], 1.05; in test [16], 0.083; in test [17], -0.0387. For the same molecule, the composite z-score in test [18] is -0.0092; in [19] it was 0.239; in test [20], 0.504. Besides, the z-score is -0.714 (inactive) in test [2]; -3.14 (inactive) in [3]; -0.577 (inactive) in test [4]; -0.987 (inactive) in [6]; 1.49 (inactive) in [14].
For the molecule `COC(=O)C1=CC(c2ccc(CO)cc2)=CC(C2CC2)N(Cc2sc3ccccc3c2Cl)C=C1C(=O)OC` (stereo not given), the composite z-score in [1] is 1.55; in test [5] it was 3.07; in test [7], 0.214; in test [8], 0.331; in [9], 1.1; in test [10], 0.157. Moreover, the composite z-score was found to be 1.55 in [11]; 1.02 in test [12]; 0.978 in [13]; 0.855 in test [15]; 1.3 in test [16]; 0.242 in test [17]. For the same molecule, the composite z-score in [18] came out at 1.19; in test [19], 0.304; in test [20], 0.715. For the same molecule, the z-score is -2.21 (inactive) in test [2]; -5.52 (inactive) in test [3]; -1.12 (inactive) in test [4]; -2.06 (inactive) in test [6]; -1.16 (inactive) in test [14].
For `COCCCNC(=O)[C@@]1(Sc2ccc(C)cc2)CC(=O)N(Cc2cc(C(F)(F)F)cc(C(F)(F)F)c2)[C@@H]1c1ccc(CO)cc1I`, the composite z-score is -0.217 in test [1]; 1.46 in test [5]; -0.105 in test [7]; -1.76 in test [8]; -0.973 in test [9]; -0.288 in test [10]. Besides, the composite z-score in test [11] is 1.84; in [12], 0.46; in [13], 1.19; in test [15], -0.511; in [16], -1.14; in [17], -1.34. Moreover, the composite z-score is -1.58 in test [18], -1.79 in [19] and 0.142 in [20]. In addition, the z-score was -1.27 (inactive) in [2]; -3.56 (inactive) in test [3]; 0.0085 (inactive) in [4]; 0.486 (inactive) in test [6]; -1.26 (inactive) in test [14].

These data come from PubChem BioAssay.
